High-throughput results (PubChem BioAssay)
Only some compounds are listed: those with a hit (about 19% of all), similar ones and a draw of the others.
ELG1 repair inh: blocks ELG1-dependent DNA repair in HEK293T cells; HEK293T ELG1-luciferase reporter, luminescence, 16 h; DNA damage induced by 5-fluorouridine; Potency, µM (top dose mostly 46.1 µM), without a hit: at the top dose activity change, negative = inhibition, usual class: inhibitors; 330,000 compounds, 2.3% hits; also: potency is read from the fitted curve at half-maximal effect; nearly all actives have a fitted effect of over 55% in size
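Luminescence from the luciferase reporter, measured 30 min after ONE-Glo reagent at room temperature, was the read-out. Beforehand, 2,000 cells per well were exposed for 16 hr at 37 °C to 5-fluorouridine together with compound or vehicle.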
HT1080 IDH1KD tx: toxicity to HT-1080 IDH1 knockdown cells (counter line). HT-1080 IDH1 knockdown viability, ATP luminescence, 48 h. 360,000 compounds, 2% hits. AID 686971. Potency, µM (series often up to 46.1 µM), for inactives: top-dose activity, negative = toxicity, most hits filed as cytotoxic;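 also: potency is read from the fitted curve at half-maximal effect; 0% = DMSO wells and -100% = cell-free medium wells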
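Knockdown cells (IDH1KD HT-1080) received compounds 2 h after plating at 750 cells/well and were kept 48 h at 37 °C in 5% FBS RPMI. A CellTiter-Glo luminescence read gave % activity for curve fitting.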
IL1B secr inh: blocks inflammasome-driven IL-1 beta release. THP-1 LPS/ATP IL-1B secretion, AlphaLISA, 16 h; stronger effect = lower value. activity change, % at 57.5 µM. 360,000 compounds, 4.7% hits. AID 743279; in the data active = activity change below about -50%; inconclusive = mostly about -30% to -49%
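THP-1 cells pretreated 1 hr with compounds (up to 57.5 uM final), then stimulated with LPS (250 ng/mL final) plus ATP (1.25 mM final); secreted IL-1B measured by AlphaLISA after 16 hr, decreased signal indicating inhibition.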
HT1080NT lethal: kills 2HG-producing HT-1080-NT fibrosarcoma cells; HT-1080-NT fibrosarcoma viability, CellTiter-Glo ATP luminescence, 48 h; 360,000 compounds, 1.6% hits; Potency, µM (doses to about 46.1 µM), for the others: top-dose activity, negative = less viability, hits mostly cytotoxic; AID 686970;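 also: NT is the 2HG producing partner of a matched IDH1 knockdown line; potency is read from the fitted curve at half-maximal effect; 0% = DMSO-treated cells and -100% = media-only wells without cells; nearly all actives have a fitted effect of over 55% in size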
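HT-1080-NT fibrosarcoma cells (2HG-overproducing), 750 cells/well in RPMI with 5% FBS, dosed after 2 h and incubated 48 h at 37C. CellTiter-Glo luminescence normalized to DMSO and no-cell wells; concentration-response curves fitted and classed.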
DT40 TDP1 CPT: growth inhibition of DT40 Tdp1-/-;hTDP1 cells with camptothecin (screen for TDP1 inhibitors); chicken DT40 Tdp1-/-;hTDP1 cells + 20 nM CPT, ATP luminescence, 48 h; Potency, µM (doses to about 46.2 µM), inactives show at the top dose activity change, negative = growth inhibition, usual class: inhibitors; 420,000 compounds, 12% hits; also: potency is read from the fitted curve at half-maximal effect; nearly all actives have a fitted effect of over 55% in size
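Chicken DT40 Tdp1-/- cells complemented with human TDP1, 400 cells/well, exposed to compounds plus 20 nM camptothecin for at least 48 h at 37 C; viability read as ATP content by CellTiter-Glo luminescence.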
DT40 TDP1 no CPT: qHTS for Inhibitors of human tyrosyl-DNA phosphodiesterase 1 (TDP1): qHTS in cells in absence of CPT; 420,000 compounds, 15% hits; DT40 Tdp1-/- hTDP1 cells, no CPT, ATP luminescence, 48 h; Potency, µM (series often up to 46.2 µM), for the others: top-dose activity change, negative = growth inhibition, usual class: inhibitors; AID 686978, 2013; also: potency is read from the fitted curve at half-maximal effect; nearly all actives have a fitted effect of over 55% in size
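DT40 Tdp1-/-;hTDP1 cells, no CPT (DMSO vehicle only), 400 cells/well; compounds pin-transferred; ≥48 hr, 37 °C; CellTiter-Glo 30 min RT dark, luminescence read.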
* = called active by the depositor; ? = inconclusive; . = no result shown. Unless noted, calls follow the shape of the dose curve; as a rule, active = well fitted curve in the direction sought with a large enough effect; inconclusive = small, poorly fitted or top-dose-only effect, or another doubt; inactive = no such curve, though single readings can be large; an effect the other way counts as inactive or inconclusive. Unless noted, % is scaled to controls: 0 for no effect and ±100 for the full control effect.

SMILES | ELG1 repair inh | HT1080 IDH1KD tx | IL1B secr inh | HT1080NT lethal | DT40 TDP1 CPT | DT40 TDP1 no CPT
O=C(/C=C/c1c(F)cccc1Cl)Nc1ncccn1 | ? | 9.9% | -7.7 | 12.0% | 0.7% | 0.4%
COc1ccc(N/C=C/C(=O)c2ccccc2)cc1 | ? | -20.6% | -3.4 | -24.4% | -17.9% | ?
Cc1[nH]c2ccccc2c1SCc1nnc(SCc2ccc(Cl)cc2)n1C | 16.4µM* | ? | . | ? | ? | ?
Cc1onc(-c2ccccc2)c1C(=O)N/N=C/c1ccc([N+](=O)[O-])s1 | ? | ? | -13.4 | -7.7% | 16.4µM* | 13µM*
Fc1ccc(C(c2nnnn2Cc2cccs2)N2CCN(C3CCCCC3)CC2)cc1 (stereo not drawn) | 1.3% | -0.9% | ? | -16.3% | ? | 20.6µM*
CC(C)c1onc(C(=O)Nc2cccc(O)c2)c1[N+](=O)[O-] | ? | 1.8% | -12.3 | 15.9% | -19.7% | -5.9%
CN(C)S(=O)(=O)c1cccc(C(=O)N=C2N=C3C=CC(Cl)=CN3Cc3ccccc32)c1 | ? | 7.4% | 17.6 | 8.2% | ? | 16.4µM*
COc1ccc(CNC(=O)c2ccc(-c3nc(CSc4ccc(C)cc4)c(C)o3)cc2)cc1OC | . | . | . | . | -22.1% | -26.1%
Cc1ccc(NC(=O)Cn2c(=O)oc3cc(S(=O)(=O)N4CCCC4)ccc32)cc1F | . | . | . | . | -20.7% | -20.2%
COc1cc2c(cc1OC)CN(C(=O)c1ccc3nc[nH]c3c1)CC2 | 2.6% | 11.6µM* | 67.8 | 10.3µM* | 3.26µM* | 3.26µM*
COc1ccc(-c2noc(CSc3nc4ccccc4c(=O)n3-c3ccccc3)n2)cc1OC | -11.0% | -8.3% | -20.5 | -6.5% | ? | ?
Cc1c(Cl)cccc1NC(=S)N(Cc1cccnc1)Cc1ccccc1Cl | -17.6% | -26.9% | -9.1 | -0.2% | -3.5% | ?
CC1CCCCC12NC(=O)N(CC(=O)N1CCN(C(=O)c3cccs3)CC1)C2=O (stereo not drawn) | 2.3% | -2.5% | -10.8 | -2.2% | 3.8% | -17.2%
COc1cccc(-c2ccc(O)c(CNC(c3ccccc3)c3ccc(Cl)cc3)c2)n1 (stereo not drawn) | . | . | . | . | -5.8% | -26.6%
CCN(CC)C(=O)[C@H]1CC(CC(=O)NCc2cccc(C(F)(F)F)c2)C(=O)N2CCc3c([nH]c4ccccc34)[C@]12C (stereo partly drawn) | -17.0% | -11.9% | ? | -4.3% | 14.6µM* | 20.6µM*
CC[C@@]12C(=O)N(c3cccc(Cl)c3)C(=O)N1[C@H](c1ccc(Br)cc1)[C@@H]1C(=O)N(C(C)(C)C)C(=O)[C@@H]12 | -1.1% | -11.5% | -24.7 | -9.0% | 25.9µM* | 16.4µM*
Cc1ccc(Nc2nc(-c3cccnc3)nc3ccccc23)cc1 | ? | ? | -67.4* | ? | 18.4µM* | 8.2µM*
Cc1c(CNC2CCCCC2)c(C(=O)O)c(C)n1Cc1c(F)cccc1Cl | . | . | . | . | -8.4% | -27.1%
CCNc1nc(NC(C)CC)nc(Oc2ccc(OCC)nn2)n1 (stereo not drawn) | ? | -1.9% | 68.0 | -16.7% | 10.3µM* | 9.2µM*
O=C(CSc1ccc2ccccc2n1)Nc1nsc(-c2ccc(Cl)cc2)n1 | -0.9% | 16.4% | 14.5 | 12.9% | 8.6% | ?
O=C1CC2(CCN(C(=O)COc3ccc(Cl)cc3)CC2)Oc2ccccc21 | ? | -0.3% | -55.3* | -15.9% | ? | 18.4µM*
COc1cc([N+](=O)[O-])c2nc(C(=O)O)ccc2c1 | . | 6.1% | 0.0 | 3.1% | -23.6% | -23.3%
CCCCN(CCCC)CC(O)COc1ccccc1C(=O)Nc1ccccc1 (stereo not drawn) | -13.1% | ? | -95.7* | ? | ? | ?
Cc1cc(Cl)ccc1OCC(=O)NC1CCCC1 | 15.9% | -9.7% | -84.9* | ? | 11.6µM* | 12.6µM*
O=C1OC(CC(=O)N(Cc2nnc(-c3ccc(Cl)cc3)o2)C2CC2)c2ccccc21 (stereo not drawn) | 5.0% | 8.5% | 0.0 | 8.7% | ? | -26.9%
COc1ccc2[nH]cc(CCNC(=O)c3ccccc3Cl)c2c1 | 15.9% | 2.7% | 3.4 | 3.3% | -3.2% | -11.9%
